In PubChem BioAssay (NCI):
Compounds without any hit were thinned out: in the full panel of roughly 79,000, 15% have a hit. Calls of active or inactive are those of the source. Cut-off read from the data, not from the text of the source: active = growth inhibition above about 70%; inactive = the rest.

Tests used:
[1] = NCI Yeast Anticancer Drug Screen. Data for the wt1 strain (AID 149);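 note: 0% = growth of vehicle-treated wt1 cultures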; settings: S. cerevisiae wt1 strain (SPY 50644) growth inhibition, stronger effect = higher value
How it was run: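 The wt1 strain was treated with compounds, and growth was compared with vehicle-treated cultures to give inhibition.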

[2] = NCI Yeast Anticancer Drug Screen. Data for the rad50EPP+ strain (AID 151);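 note: 0% = growth of vehicle-treated control cultures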; settings: S. cerevisiae rad50 mutant strain, stronger effect = higher value
How it was run: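 Measured: growth inhibition of rad50EPP+ yeast. Reference: vehicle-treated controls. Screen uses strains with defined genetic alterations in DNA damage repair or cell cycle control.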

[3] = NCI Yeast Anticancer Drug Screen. Data for the mgt1 strain (AID 153); settings: S. cerevisiae mgt1 mutant growth inhibition, stronger effect = higher value
How it was run: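 Compounds were applied to mgt1 mutant yeast, and growth was then compared against vehicle-treated control cultures to give percent inhibition.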

[4] = NCI Yeast Anticancer Drug Screen. Data for the rad50 strain (AID 155);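 note: 0% = growth of vehicle-only cultures of the same strain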; settings: S. cerevisiae rad50 strain growth inhibition, stronger effect = higher value
How it was run: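 Cells are treated with compound, grown, and their growth is then scored against vehicle-only cultures of the same repair-deficient yeast strain.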

[5] = NCI Yeast Anticancer Drug Screen. Data for the mec2-1 strain (AID 157); settings: S. cerevisiae mec2-1 strain, stronger effect = higher value
How it was run: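 Compounds were applied to mec2-1 yeast cells. Their growth was then compared with that of vehicle-treated cultures to give growth inhibition.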

[6] = NCI Yeast Anticancer Drug Screen. Data for the rad14 strain (AID 159);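 note: 0% = growth of vehicle-treated control cultures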; settings: S. cerevisiae rad14 strain growth inhibition, stronger effect = higher value
How it was run: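 Readout: yeast growth inhibition, referenced to vehicle-only cultures. Strain bears a defined alteration in DNA damage repair.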

[7] = NCI Yeast Anticancer Drug Screen. Data for the sgs1 mgt1 strain (AID 161);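 note: 0% = growth of cultures given vehicle only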; settings: S. cerevisiae sgs1 mgt1 strain, stronger effect = higher value
How it was run: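 Compounds are added to genetically altered yeast, and growth is compared with cultures given vehicle alone to give percent inhibition.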

[8] = NCI Yeast Anticancer Drug Screen. Data for the CLN2oe strain (AID 163);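 note: 0% = growth of vehicle-only control cultures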; settings: S. cerevisiae CLN2oe strain, stronger effect = higher value
How it was run: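 Cells of an engineered yeast line with disturbed cell-cycle regulation are treated with compound. Inhibition of growth is then calculated relative to the vehicle-treated reference.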

[9] = NCI Yeast Anticancer Drug Screen. Data for the cln2 rad14 strain (AID 165);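 note: 0% = growth equal to vehicle treated cultures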; settings: S. cerevisiae cln2 rad14 strain, stronger effect = higher value
How it was run: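 Strain: cln2 rad14 yeast, altered in cell cycle control and DNA damage repair. Read-out: growth inhibition vs vehicle.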

[10] = NCI Yeast Anticancer Drug Screen. Data for the bub3 strain (AID 167); settings: S. cerevisiae bub3 mutant strain, stronger effect = higher value
How it was run: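 Part of a panel of yeast mutants defective in DNA damage repair or cell cycle regulation. Each strain is grown with compound, and inhibition is calculated relative to solvent-treated cultures.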

[11] = NCI Yeast Anticancer Drug Screen. Data for the wt2 strain (AID 169);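 note: 0% = growth of vehicle-treated yeast cultures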; settings: S. cerevisiae wt2 strain growth inhibition, stronger effect = higher value
How it was run: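 Growth of compound-treated yeast is measured and expressed as inhibition relative to vehicle-only controls.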

[12] = NCI Yeast Anticancer Drug Screen. Data for the mlh1 strain (AID 171);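 note: 0% = growth of vehicle-treated control cultures of the same strain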; settings: S. cerevisiae mlh1 strain growth inhibition, stronger effect = higher value
How it was run: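 Test agents were incubated with yeast bearing a defined DNA damage repair or cell cycle control alteration; values are growth inhibition normalised to vehicle-treated cultures.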

[13] = NCI Yeast Anticancer Drug Screen. Data for the sgs1 strain (AID 173);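 note: 0% = growth of vehicle-only control cultures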; settings: S. cerevisiae sgs1 mutant, stronger effect = higher value
How it was run: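 Strain with an altered DNA repair or cell cycle pathway exposed to compound. Growth then measured. Value = inhibition versus vehicle control.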

[14] = NCI Yeast Anticancer Drug Screen. Data for the mlh1 rad18 strain (AID 175); settings: S. cerevisiae mlh1 rad18 strain growth inhibition, stronger effect = higher value
How it was run: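 A repair-deficient yeast strain is exposed to test compound, and growth is scored relative to vehicle-treated controls.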

[15] = NCI Yeast Anticancer Drug Screen. Data for the rad18 strain (AID 177); settings: S. cerevisiae rad18 mutant growth inhibition, stronger effect = higher value
How it was run: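 DNA-repair-defective yeast; compound treatment; growth inhibition scored against vehicle.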

[16] = at 5.0 µM (retest, dose inferred, filed as 0.5)
[17] = at 50.0 µM (retest, dose inferred, filed as 5.0)

Measured: growth inhibition

CCOC(=O)C1C2c3ccccc3C(c3ccccc32)C1C(=O)OCC (stereo not drawn)
active: [1]; at 100.0 µM 79% | [3]; at 100.0 µM 93% | [4]; [17] 77% | [4]; at 100.0 µM 91% | [5]; at 50.0 µM 74.7% | [5]; at 100.0 µM 89% | [6]; at 100.0 µM 90% | [7]; [17] 89% | [7]; at 50.0 µM 80.2% | [8]; at 100.0 µM 93% | [10]; at 100.0 µM 76% | [11]; at 100.0 µM 95% | [12]; at 100.0 µM 86% | [13]; at 100.0 µM 97% | [14]; [17] 87% | [15]; at 100.0 µM 91%
inactive: [1]; at 1.2 µM -1% | [1]; at 3.7 µM -2% | [1]; at 11.0 µM -1% | [1]; at 33.0 µM 2% | [2]; at 1.2 µM -1% | [2]; at 3.7 µM -2% | [2]; at 11.0 µM 2% | [2]; at 33.0 µM -2% | [2]; at 100.0 µM 1% | [3]; at 1.2 µM -1% | [3]; at 3.7 µM 1% | [3]; at 11.0 µM 4% | [3]; at 33.0 µM 7% | [4]; at 1.2 µM 3% | [4]; at 3.7 µM 3% | [4]; [16] 13% | [4]; at 11.0 µM 8% | [4]; at 33.0 µM 15% | [4]; at 50.0 µM 17.3% | [5]; at 1.2 µM -1% | [5]; at 3.7 µM 1% | [5]; [16] -8% | [5]; at 11.0 µM 3% | [5]; at 33.0 µM 6% | [5]; [17] 1% | [6]; at 1.2 µM 5% | [6]; at 3.7 µM 7% | [6]; at 11.0 µM 12% | [6]; at 33.0 µM 16% | [7]; [16] 2% | [8]; at 1.2 µM 7% | [8]; at 3.7 µM 7% | [8]; at 11.0 µM 19% | [8]; at 33.0 µM 30% | [9]; [16] -4% | [9]; [17] 28% | [9]; at 50.0 µM 56.7% | [10]; at 1.2 µM 0% | [10]; at 3.7 µM 8% | [10]; [16] 18% | [10]; at 11.0 µM 11% | [10]; at 33.0 µM 17% | [10]; [17] 60% | [10]; at 50.0 µM 49% | [11]; at 1.2 µM -12% | [11]; at 3.7 µM -11% | [11]; at 11.0 µM 7% | [11]; at 33.0 µM 6% | [12]; at 1.2 µM -1% | [12]; at 3.7 µM 6% | [12]; at 11.0 µM 7% | [12]; at 33.0 µM 16% | [13]; at 1.2 µM -9% | [13]; at 3.7 µM -19% | [13]; at 11.0 µM 12% | [13]; at 33.0 µM 19% | [14]; [16] 16% | [14]; at 50.0 µM 53.1% | [15]; at 1.2 µM 1% | [15]; at 3.7 µM 8% | [15]; at 11.0 µM 9% | [15]; at 33.0 µM 11%
